A selection: hits, their analogues and other compounds. The true share with any hit is near 1.4%.
Chronic BCR inh = blocks chronic active B-cell receptor signaling; ABC-DLBCL IkBa-CBG/CBR reporter, luminescence ratio, 4 h; Potency, µM (titrated, usually from 46.1 µM), without a hit: top-dose activity change, negative = inhibition, actives largely listed as inhibitors; 340,000 compounds, 0.05% hits; AID 493014; active means well fitted inhibition curve with a large enough effect in the signal ratio, with a control signal flat, not every such curve was filed as active; inconclusive means small, poorly fitted or top-dose-only effect, or effect the other way, or a change in a side signal; the % refers to the signal ratio;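 further: potency means the concentration at half of the fitted maximal effect; plate controls were basal doxycycline-induced cells for no effect and cells given 10 µM MG132 for full effect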
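Cell line TMD8 (human ABC DLBCL), stably expressing tet-inducible CBG68-IkBa fusion and CBR; IMDM/0.5% FBS; cpd up to 46 uM; dox induction, 4 h, 37C/5% CO2; dual luminescence; green/red ratio; MG132 control.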
IL-2 act = activates IL-2 in a cell-based reporter assay | 360,000 compounds, 0.065% hits | AID 652025 | IL-2 activation reporter assay, cell-based qHTS; stimulated with anti-CD3/CD4/CD28 beads; in transgenic mouse T cells | activation, % (series mostly up to about 46 µM); in the data active means activation above about 50%; inconclusive means mostly about 30% to 49%; further: 0% is about no effect
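Readout: EGFP and DsRed signals by fluorescent plate cytometry. Unstimulated transgenic mouse T cells received compound 60 min before antibody-bead stimulation, then incubated 18 h at 37 degrees C.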
Nrf2 activator = Nrf2 pathway activation; 410,000 compounds, 0.31% hits; AREc32 ARE-luciferase reporter (MCF7-derived line), luminescence, 24 h; Potency, µM (doses to about 46.1 µM), inactives show top-dose activation, usual class: activators; AID 624171; further: potency means the concentration at half of the fitted maximal effect; % of control where 0% means no effect; nearly all actives have a fitted effect of over 65% in size
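Reporter line AREc32 (ARE-Fluc), seeded overnight in OPTI-MEM with 5% FBS; compound pin-transferred, 24 hr at 37 deg C, 5% CO2; luminescent read-out.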
BRCA1 expr up = increases BRCA1 expression; MCF7-BRCA1-FFLuc reporter, luminescence, 48 h; response scale: scaled: vehicle 0%, 10 µM genistein 100%; Potency, µM (doses to about 46.1 µM), inactives show at the highest dose activation, actives largely listed as activators; 380,000 compounds, 1.1% hits; further: potency means the concentration at half of the fitted maximal effect; nearly all actives have a fitted effect of over 80% in size
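MCF7-BRCA1-FFLuc cells, 2000/well in phenol-red-free MEM, attached 2 h then treated 48 h at 37 C. Luciferase luminescence read 15 min after reagent; normalized to genistein maximum activation (10microM) and DMSO, concentration-response fitted.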
N370S GC = inhibits or activates N370S mutant glucocerebrosidase. 330,000 compounds, 0.092% hits. N370S GC spleen homogenate, 4MU-glucoside fluorescence. Potency, µM (highest dose often 59.4 µM), without a hit: top-dose activity change, negative = inhibition, hits mostly inhibitors. P04062;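 further: potency means the concentration at half of the fitted maximal effect; 0% = full enzyme activity and -100% = no enzyme basal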
a7 integrin act = integrin-mediated muscular dystrophy alleviation activation; AID 624291; alpha7betagal myoblasts, beta-gal FDG fluorescence, 48 h; 350,000 compounds, 0.064% hits; Potency, µM (titrated, usually from 38.3 µM), for inactives: at the top dose activation, usual class: activators;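 further: potency means the concentration at half of the fitted maximal effect; 100% = response of the positive control SU9516; nearly all actives have a fitted effect of over 60% in size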
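alpha7betagal+/- myoblasts (passage 13, 250/well) treated 48 h at 37C with compounds at 1:260 dilution of DMSO stock. Lysed, then beta-galactosidase activity read as FDG fluorescence (ex 480/em 540) after 30 min, with pre-read for autofluorescence.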
Numbers without * were called inactive; ? = inconclusive; nt = not tested or not shown; [ ] = another dose, or the depositor's remark. Unless noted, the call rests on the fitted dose curve; in most records, active means well fitted curve in the direction sought with a large enough effect; inconclusive means small, poorly fitted or top-dose-only effect, or another doubt; inactive means no such curve, though single readings can be large; an effect the other way counts as inactive or inconclusive.

SMILES	Chronic BCR inh	IL-2 act	Nrf2 activator	BRCA1 expr up	N370S GC	a7 integrin act
C=CC(=O)OCC(C)C	nt	nt	nt	nt	-7%	nt
CCC(C)NC(=O)c1cc2cc3ccc(OC)cc3nc2o1 (stereo not drawn)	?	-3	4%	11µM*	?	6%
CCCC(C)c1nnc(NC(=O)CCS(=O)(=O)c2ccccc2)s1 (stereo not drawn)	?	-1	22µM*	-42%	4%	-42%
O=C1NC(=O)N(c2ccccc2)C(=O)/C1=C/c1ccc(Sc2ccccc2)o1	?	96*	-1%	-35%	2%	-59%
Cc1ccc(/C(N)=N/OC(=O)CCC2CCCCC2)cc1	?	0	0%	60%	5%	-7%
CC(C)c1ccc(N=Nc2c(O)[nH]c(=O)[nH]c2=O)cc1	17%	1	3%	?	-11%	?
C[N+](C)(C)CC1CCCC(C[N+](C)(C)C)C1=O (stereo not drawn)	nt	-1	11µM*	-85%	nt	-57%
O=C(/C=C/c1ccccc1)c1c(O)n(CCc2ccccc2)c(=O)[nH]c1=O	-15%	-1	8.9µM*	-77%	?	-35%
CCC(=O)Nc1ccc(C(=O)OCc2ccccc2Cl)cc1	-17%	1	4%	7.1µM*	nt	-34%
Cc1cc(/C=C2\C(=O)NC(=O)N(c3ccc(Br)cc3)C2=O)c(C)n1-c1cc(C(=O)O)cc(C(=O)O)c1	2%	-3	2%	21%	-5%	-9%
COC(=O)Cn1cc(/C=C2\C(=O)NC(=O)N(c3ccc(OC)cc3)C2=O)c2ccccc21	2%	92*	1%	0%	-9%	10%
COc1ccc(-n2nc(C(=O)NCC(=O)N3CCC4(CC3)OCCO4)c3ccccc3c2=O)cc1	1%	0	0%	?	-4%	9%
c1ccc2c(c1)-c1cccc3cccc-2c13	?	-1	0%	15%	25%	1%
O=C(Oc1ccc([N+](=O)[O-])cc1)N1CCN(/[N+]([O-])=N/Oc2ccc([N+](=O)[O-])cc2[N+](=O)[O-])CC1	nt	nt	nt	16%	nt	nt
Cc1[nH]c2ccc(OC(F)(F)F)cc2c1CCNCc1cccc([N+](=O)[O-])c1	?	-1	3%	-82%	16µM*	-66%
Cc1[nH]c2ccc(OC(F)(F)F)cc2c1CCNCc1ccc(Cl)cc1	0%	-1	-3%	-89%	?	-59%
Nc1ccc2c3c(cccc13)CC2	?	83*	1%	-87%	-3%	-47%
Nc1c(Br)cc2c3c(cccc13)-c1ccccc1-2	nt	82*	13%	-35%	nt	-34%
NC(Cc1nc2ccccc2[nH]1)c1ccc(Cl)cc1 (stereo not drawn)	?	-2	1%	11µM*	-3%	17%
Cc1cc(/C=C2\C(=O)NC(=O)N(c3cccc(Br)c3)C2=O)c(C)n1C	0%	68*	-1%	-35%	-16%	11%
O=c1[nH]c(=S)[nH]c(O)c1N=Nc1ccc(S(=O)(=O)N2CCc3ccccc32)cc1	8%	-6	8.9µM*	-80%	-17%	-40%
O=[N+]([O-])c1ccc2c3c(cccc13)CC2	nt	nt	nt	nt	3%	nt
Cc1ccc(N2CCN(C(=O)c3cn(CC4CCCCC4)nn3)C(C)C2)cc1 (stereo not drawn)	nt	-5	0%	2.5µM*	nt	-43%
CC(=O)Nc1cccc(NC(=O)CSc2nc(C3CC3)nc3ccccc23)c1	?	-2	15%	-54%	-12%	-55%
CC(C)c1c(CN(C)[C@@H](C)Cc2ccccc2)n(C)n(-c2ccccc2)c1=O	nt	nt	nt	nt	-6%[21.6 µM]	nt
COc1ccc(-n2nc(C(=O)NCC(=O)N3CCC4(CC3)OCCO4)c3ccccc3c2=O)cc1Cl	4%	-3	3%	10µM*	-2%	-5%
CC1=C/C(=N\NC(=S)NCCc2ccccc2)CC(C)(C)C1	?	7	5%	11µM*	28%	26%
COc1ccc(CNC(=O)c2ccc(C(C)C)cc2)cc1	-2%	0	7%	?	16%	12%
